In PubChem BioAssay AID1463 (National Center for Advancing Translational Sciences (NCATS), 2008):
The campaign covered roughly 280,000 compounds. About 2,600 (0.93%) were called active. Inconclusive results (about 8%) are left out. The entries come from a sample that favours actives as a whole. Unmarked numbers belong to inactive results. The call rests on the fitted dose curve; in most records, active means well fitted curve in the direction sought with a large enough effect; inconclusive means small, poorly fitted or top-dose-only effect; inactive means flat fitted curve, though single readings scatter.

assay: Counterscreen qHTS for Inhibitors of Tau Fibril Formation, Fluorescence Polarization; conditions: tau K18 P301L (four-repeat tau fragment) Alexa594 fluorescence, heparin fibrillization; series mostly up to 57.7 µM; activity change, negative = decrease: at the top concentration; further: nearly all actives have a fitted effect of over 55% in size
Text: NIH Molecular Libraries Probe Production Network [MLPCN]
NIH Chemical Genomics Center [NCGC]
Assay Provider: Carlo Ballatore, University of Pennsylvania
The microtubule-associated protein tau is an abundant protein in the axons of neurons that stabilizes microtubules. With its ability to modulate microtubule dynamics, tau contributes directly or indirectly, to key structural and regulatory cellular functions. Particularly important is the influence tau exerts on axonal transport, which allows signaling molecules, trophic factors and other essential cellular constituents to travel along the axons. Under pathological conditions, tau becomes sequestered into insoluble aggregates called neurofibrillary tangles. This phenomenon is believed to have pathological consequences by promoting axonal transport deficits that ultimately lead to synaptic dysfunction and neuronal loss. To identify inhibitors of tau aggregation, a heparin-induced tau fibril formation assay was used that employed a recombinantly expressed fragment of tau, K18 (Q242-E372), bearing a P301L mutation (Gustke et al. 1994; Hong et al. 1998). […] Total fluorescence (555 nm excitation and 632 nm emission) was measured to identify fluorescent or absorbent compounds at this wavelength. Such compounds may be artifacts that interfere with the Alexa 594 Tau fluorescence polarization assay.
Gustke, N., B. Trinczek, et al. (1994). "Domains of tau protein and interactions with microtubules." Biochemistry 33(32): 9511-22.
Hong, M., V. Zhukareva, et al. (1998).
Li, W. and V. M. Lee (2006). "Characterization of two VQIXXK motifs for tau fibrillization in vitro." Biochemistry 45(51): 15692-701.
von Bergen, M., S. Barghorn, et al. (2001). "Mutations of tau protein in frontotemporal dementia promote aggregation of paired helical filaments by enhancing local beta-structure." J Biol Chem 276(51): 48165-74.
NCGC Assay Protocol Summary:
For screening, 2 uL/well human K18 P301L (15 uM unlabeled and 0.24 uM Alexa 594-labeled tau final concentrations) in reagent buffer (100 mM sodium acetate pH 7) was dispensed into black solid 1536-well plates (Grenier) using a solenoid-based dispenser. Following transfer of 23 nL compound or DMSO vehicle by a pin tool, 2 uL/well heparin (20 uM final concentration) in reagent buffer was added and the plate centrifuged 15 s at 1000 RPM. Plates were incubated 6 hr at 37 C and then 1 uL/well ThT (30 uM final concentration) was added. After a 1 hr ambient incubation, the plates were read by an Envision (Perkin Elmer) to monitor Alexa 594 FP (555 nm excitation and 632 nm emission).
Keywords: NIH Roadmap, MLPCN, MLI, MLSMR, NCGC, qHTS, tau, tauopathies, Alzheimer's disease, fibril, neurodegeneration, aggregation
On the % scale 0 is the no-effect control and ±100 the full control effect; potency means the concentration at half of the fitted maximal effect; tags describe the fitted curve by direction and shape or compound fluorescence and quenching.

| SMILES | activity change, negative = decrease [%] | Potency |
| --- | --- | --- |
| Cc1cc(Nc2cccc(C(F)(F)F)c2)nc2ccc(NC(=O)c3ccc(=O)[nH]c3)cc12 | – | 3.55 µM [quencher] (active) |
| Fc1ccc2[nH]c3c(N4CCN(Cc5ccc6c(c5)OCO6)CC4)ncnc3c2c1 | – | 25.1 µM [quencher] (active) |
| Cc1nn(C)cc1/C=N/NC(=O)c1sc2ccccc2c1Cl | -17.1 | – |
| CCN(CC)c1ccc2oc(=O)c(C)nc2c1 | – | 12.6 µM [quencher] (active) |
| CSc1ccc(CCNC(=O)c2cc(C)nc3c2c(C)nn3-c2cccc(F)c2)cc1 | -10.8 | – |
| Cc1nc(C)c(-c2csc(NCCc3ccccc3)n2)s1 | -27.9 | – |
| COc1cc(OC)c(OC)cc1/C=C/c1nc2cc3ccccc3cc2c(=O)n1-c1ccc(F)c(Cl)c1 | -17.3 | – |
| CCOc1cc(C2C(C(=O)OC(C)C)=C(C)NC3=C2C(=O)CCC3)cc([N+](=O)[O-])c1O (configuration not stated) | -9.75 | – |
| CCOc1ccc(-c2nc(N)ncc2-c2ccccc2OC)c(O)c1 | -28.8 | – |
| Cc1cccc(CCNC(=O)c2ccc3c(c2)nc2n3CCC(C)C2)c1 (configuration not stated) | -12.3 | – |
| COc1ccc(NC(=O)Nc2ccc3nsnc3c2)cc1 | – | 15.8 µM [quencher] (active) |
| CCn1cc2nc(SCc3cccc(F)c3)n(CCc3ccccc3)c(=O)c2n1 | -19.5 | – |
| COc1ccc(/C=N/N=C/c2c[nH]c(=O)c(C#N)c2Nc2ccccc2)cc1 | -20.6 | – |
| CN(CC(=O)Nc1cccc(F)c1)CC(=O)Nc1cccc([N+](=O)[O-])c1 | -23.4 | – |
| CCN1/C(=C/C(=S)Nc2ccccc2)Sc2ccccc21 | – | 10 µM [quencher] (active) |
| CCOc1ccc2nc(Nc3nc4ccc(NC(C)=O)cc4s3)sc2c1 | – | 15.8 µM [quencher] (active) |
| COc1ccc(NC(=O)c2cnc(Nc3ccc(C)c(Cl)c3)c3ccccc23)cc1OC | -13 | – |
| O=C(Nc1nncs1)c1ccccc1NS(=O)(=O)c1cccs1 | -4.18 | – |
| Cc1ccc(C2CCN(C(=O)c3cnn(-c4ccccc4Cl)c3C3CCN(C(=O)OC(C)(C)C)CC3)C2)cc1 (configuration not stated) | -10.5 | – |
| CCOc1ccc(NC(=O)c2ncoc2-c2ccco2)cc1 | -18.1 | – |
| CCCN1CN=C(NS(=O)(=O)c2ccc(NC(C)=O)cc2)NC1 | -7.06 | – |

| SMILES | activity change, negative = decrease [%] | Potency |
| --- | --- | --- |
| N#C/C(=C/c1ccc(-c2ccccc2[N+](=O)[O-])o1)C(=O)NCCN1CCCCC1 | -11.3 | – |
| CCN(CC)c1ccc(/C=N/Nc2nc(C)cc(C)n2)c(O)c1 | 2.1 | – |
| O=C(Nc1ccc(S(=O)(=O)N2CCC(c3nc4ccccc4s3)CC2)cc1)c1ccccc1F | 2.89 | – |
| CC(=O)Nc1ccc(NC(=O)C2CCCN(S(=O)(=O)c3ccc4c(c3)CCCC(=O)N4)C2)cc1 (configuration not stated) | 2.46 | – |
| CCCC(=O)Nc1nc2ccc(NC(=O)c3c(F)c(F)c(OC)c(F)c3F)cc2s1 | -26.7 | – |
| Cc1ccc2[nH]cc(CCCN3C(=O)c4ccccc4C3=O)c2c1 | – | 25.1 µM [quencher] (active) |
| CCc1c(C)nc2c(-c3ccccc3)c(C)nn2c1Nc1ccc(NC(C)=O)cc1 | – | 17.8 µM [quencher] (active) |
| COc1ccc2[nH]cc(CCNc3ncnc4ccc(-c5ccccc5CN(C)C)cc34)c2c1 | -18.8 | – |
| CCOc1ccccc1C(=O)NC1(C(F)(F)F)NC(=O)N(CCc2ccc(OC)c(OC)c2)C1=O (configuration not stated) | -25.1 | – |
| Cc1cccc(C(=O)N2c3nc(-c4ccco4)nn3C3(CCCCC3)[C@@H]3CCCC[C@@H]32)c1 | -1.79 | – |
| Cc1ccc(Nc2c3c(nc4ccccc24)CCC3)cc1 | -9.23 | – |
| COc1ccc(CCNS(=O)(=O)c2cc(-c3cc(C)no3)ccc2C)cc1OC | -9.75 | – |
| Cc1ccc(C(=O)Nc2ccc(C(=O)O)cc2)cc1S(=O)(=O)Nc1ccccc1 | -3.09 | – |
| Cc1ccc(Oc2cc(NC(=O)CCCn3nc(C)c([N+](=O)[O-])c3C)cc([N+](=O)[O-])c2)cc1 | – | 4.47 µM [quencher] (active) |
| O=C(Cc1ccccc1)NCc1ccc(F)cc1 | -0.209 | – |
| CN(C)c1ccc(C(CNC(=O)c2ccc(F)cc2)c2c[nH]c3ccccc23)cc1 (configuration not stated) | – | 25.1 µM [quencher] (active) |
| COc1ccc(CCNC(=O)c2ccc3c(c2)sc2nc(-c4ccc(C)cc4)cn23)cc1OC | 12.4 | – |
| Cc1ccc(C)c2sc(NC(=O)c3ccc(S(=O)(=O)N4CCCC4)cc3)nc12 | -21.1 | – |
| CCOc1ccccc1CNC(=O)Nc1cn(CC(C)C)c(=O)c2ccccc12 | -18.9 | – |
| CCCCN(CC)CCCNC(=O)c1nn(C)c2c1CSc1ccccc1-2 | -8.6 | – |
| COc1ccc2[nH]c3c(c2c1)CCN(C(=O)CCC1CCCC1)C3c1ccc(F)cc1 (configuration not stated) | -21.7 | – |

| SMILES | activity change, negative = decrease [%] | Potency |
| --- | --- | --- |
| CC(C)S(=O)(=O)c1oc(-c2ccc(F)cc2)nc1S(=O)(=O)c1ccc(F)cc1 | -7.98 | – |
| COc1ccc(OC)c(CNC(=O)CN2C(=O)CCn3nc(-c4cn(C)c5ccccc45)cc32)c1 | -14.3 | – |
| CCc1nc2ccc(C(=O)N3CCN(c4cc(Cl)ccc4C)CC3)cc2nc1CC | -16.5 | – |
| CCn1c2ccccc2c2cc(NC(=O)CNC)ccc21 | -25.8 | – |
| COc1ccc(CNC(=O)c2cc3cccc(OC)c3oc2=O)cc1 | -14.3 | – |
| CCOc1ccc(N(CC)C(=O)c2noc3c2COc2ccc(C)cc2-3)cc1 | -0.276 | – |
| Cc1nc(NC(=O)CN(C)S(=O)(=O)c2ccc(Cl)cc2)sc1C | -18 | – |
| COc1ccc2nc(NC(=O)[C@@H]3CCCN3C(=O)c3cccs3)sc2c1 | -1.01 | – |
| CCN(CCCNC(=O)c1cc2cc3cc(OC)ccc3nc2s1)c1ccccc1 | – | 4.47 µM [quencher] (active) |
| CCN(c1ccc(Cl)cc1)S(=O)(=O)c1nnc(NC(=O)c2ccco2)s1 | -2.62 | – |
| Cc1cc(C)cc(NC(c2nnc(-c3cccc(F)c3)o2)c2ccc(F)cc2Cl)c1 (configuration not stated) | -16.8 | – |
| O=C(Nc1cccc(Cl)c1)OCc1ccccn1 | -16.9 | – |
| COC(=O)CCNC(=O)c1ccc2[nH]c(C)c(C)c2c1 | -13.3 | – |
| COc1ccc(NC(=O)c2cn(-c3ccccc3)nc2SC)cc1 | – | 17.8 µM [quencher] (active) |
| COc1ccc(N2CCN(S(=O)(=O)c3ccc(-c4coc(C)n4)cc3)CC2)cc1 | -25.9 | – |
| COc1ccccc1CNC(=O)c1ccc(-n2c(C)cc3c2CCCC3)cc1 | -3.95 | – |
| CC(C)Cn1c(C2CC(=O)N(c3ccccc3Cl)C2)nc2ccccc21 (configuration not stated) | -3.59 | – |
| COc1cccc(C(=O)N(Cc2cccc(Cl)c2)Cc2ccco2)c1 | -8.6 | – |
| CCOC(=O)C1=C(C)NC(SC)=NC1c1ccccc1 (configuration not stated) | 5.93 | – |
| O=C1Cc2cc(S(=O)(=O)Nc3ccc(OC(F)(F)F)cc3)cc3c2N1CCC3 | -22.8 | – |
